# Potency and affinity values are given separately.
# Experiments:
# Klebsiella pneumoniae = conditions: Concentration 20 uM; ASSAY_TEST Inhibition of Bacterial Growth; detection method Absorption (OD600); MEDIA CAMHB; plate type 384well; NBS; CORNING #3640; time 18 hr
# Candida albicans = conditions: 20 µM
# Cryptococcus neoformans = conditions: Concentration 20 uM; ASSAY_TEST Inhibition of Fungal Growth; detection method Resazurin; Absorption (OD600-OD570); plate type 384well; NBS; CORNING #3640
SMILES,Inhibition (Klebsiella pneumoniae) [%],Inhibition (Candida albicans) [%],Inhibition (Cryptococcus neoformans) [%]
COc1ccc([C@@H]2Sc3ccccc3N(CCN(C)C)C(=O)[C@@H]2OC(C)=O)cc1.Cl [DILTIAZEM HYDROCHLORIDE],11.57,4.02,1.8
Nc1ncnc2c1ncn2[C@@H]1O[C@H](CO)C[C@@H]1O.O,6,5.13,-7.2
CS(=O)(=O)OCCCCOS(C)(=O)=O [BUSULFAN],14.59,3.72,-1.79
CC=CC(=O)N(CC)c1ccccc1C,0.87,0.3,-7.28
CC1=Nc2ccc(Cl)cc2S(=O)(=O)N1 [DIAZOXIDE],19.87,4.07,-6.19
CN(C)CCOC(C)(c1ccccc1)c1ccccn1.O=C(O)CCC(=O)O (stereo not drawn) [DOXYLAMINE SUCCINATE],9.97,0.07,-8.18
CC(C)c1ccc2oc3nc(N)c(C(=O)O)cc3c(=O)c2c1 [AMLEXANOX],7.43,8.26,-1.01
CN(CCO)CC(O)Cn1cnc2c1c(=O)n(C)c(=O)n2C.O=C(O)c1cccnc1 (stereo not drawn) [XANTHINOL NIACINATE],12.07,0.26,-2.36
CC[C@H](C)C(=O)O[C@H]1CCC=C2C=C[C@H](C)[C@H](CC[C@@H]3C[C@@H](O)CC(=O)O3)[C@H]21 [MEVASTATIN],5.3,24.7,-2.39
CC(C)(C)NC(=O)[C@@H]1CN(Cc2cccnc2)CCN1C[C@@H](O)C[C@@H](Cc1ccccc1)C(=O)N[C@H]1c2ccccc2C[C@H]1O.O=S(=O)(O)O [INDINAVIR SULFATE],0.54,2.58,-4.45
COc1ccc2cc(CCC(C)=O)ccc2c1 [NABUMETONE],8.45,5.24,-7.4
CC(N)(Cc1ccc(O)c(O)c1)C(=O)O (stereo not drawn) [METHYLDOPA (RACEMIC)],2.57,3.32,7.73
C=C1/C(=C\C=C2/CCC[C@]3(C)[C@@H]([C@H](C)/C=C/[C@@H](O)C4CC4)CC[C@@H]23)C[C@@H](O)C[C@@H]1O [CALCIPOTRIENE],16.21,0.06,0.21
C[C@@H]1O[C@@H](OC[C@H]2O[C@@H](Oc3c(-c4ccc(O)c(O)c4)oc4cc(O)cc(O)c4c3=O)[C@H](O)[C@@H](O)[C@@H]2O)[C@H](O)[C@H](O)[C@H]1O [RUTIN],10.13,3.37,-5.7
COc1ccc(/C=C/C(=O)Nc2ccccc2C(=O)O)cc1OC,8.22,4.95,4.45
O=C(NCCN1CCOCC1)c1ccc(Cl)cc1 [MOCLOBEMIDE],9.06,3.1,-2.98
Nc1nc(N)nc(-c2cc(Cl)ccc2Cl)n1.O=C(O)/C=C\C(=O)O [IRSOGLADINE MALEATE],5.85,2.42,-1.72
CC1CCN(CCCC(=O)c2ccc(F)cc2)CC1.Cl,24.05,2.99,-4.29
COCCCC/C(=N\OCCN)c1ccc(C(F)(F)F)cc1.O=C(O)/C=C\C(=O)O [FLUVOXAMINE MALEATE],6.46,2.11,-8.17
CCCCN1CCCC1CNC(=O)c1cc(C#N)c2ccccc2c1OC (stereo not drawn) [NAFADOTRIDE],16.43,4.38,-22.16
Clc1ccc2c(c1)C(N1CCNCC1)=Nc1ccccc1O2 [AMOXAPINE],12.52,4.28,-1.42
OCCN(CCO)c1nc(N2CCCCC2)c2nc(N(CCO)CCO)nc(N3CCCCC3)c2n1 [DIPYRIDAMOLE],2.81,2.59,5.59
CC1(C)S[C@@H]2[C@H](NC(=O)[C@H](N)c3ccc(O)cc3)C(=O)N2[C@H]1C(=O)O [AMOXICILLIN],10.29,9.25,-2.09
Nc1ccn([C@@H]2CS[C@H](CO)O2)c(=O)n1 [LAMIVUDINE],20.65,2.4,-7.82
CC[C@@H]1C(=O)OC[C@@H]1Cc1cncn1C.Cl [PILOCARPINE HYDROCHLORIDE],13.79,2.29,-1.97
COc1ccccc1OCC(O)COC(N)=O (stereo not drawn) [METHOCARBAMOL],10.57,3.99,-8.85

# Source: ChEMBL document CHEMBL4513141, “CO-ADD screening of NIH (USA) - Clinical Collection” (2021)
